Experimental data from PubChem BioAssay (NCI).
About 83,000 compounds went through this panel and 20% of them were active in at least one assay; those are over-represented in the sample as a whole.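 Assay: single dose, 48 h. Readout: percent growth (0 = no net growth; negative = cell death). Active: <10.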 Activity calls are given as the source filed them.

system: KM12 colon; assay: NCI-60 one-dose screen, 48 h (100 = growth as untreated, 0 = no growth, -100 = all killed); details: 10 µM unless noted

| SMILES | growth |
| --- | --- |
| COc1ccc(-c2cc(-c3ccc(OC)cc3)nc(NCCCNc3ccnc4cc(Cl)ccc34)n2)cc1 | 44.8% (inactive) |
| Cn1cc(/C=C2/C(=O)Nc3ccccc32)c2ccccc21 | 14.8% (inactive) |
| CC[C@H](CC[C@@H](C)[C@H]1CC[C@H]2[C@@H]3CC[C@@H]4CC(=O)/C(=C\c5ccncc5)C[C@]4(C)[C@H]3CC[C@]12C)C(C)C | 102% (inactive) |
| CCOC(=O)c1c(-c2ccc(Cl)cc2)c(C#N)c2c(C#N)c(N)nn2c1N | 58.7% (inactive) |
| CC1O[C@@H]2C[C@@](O)([C@H]1O)n1c3ccccc3c3c4c(c5c6ccccc6n2c5c31)C(=O)NC4=O (stereo not given in full) | 22.8% (inactive) |
| O=C1Nc2ccccc2/C1=C/c1cn(C[C@@H](O)Cn2c3ccccc3c(=O)c3ccccc32)c2ccccc12 | 68.2% (inactive) |
| Cc1cscc(C)c1=S | 104% (inactive) |
| Clc1nccc2c(-c3csc(-c4c[nH]c5ccccc45)n3)c[nH]c12 | 47.5% (inactive) |
| Cc1ccc2[nH]c(-c3ccc(S(C)(=O)=O)cc3)c(/C=N/N=C(N)N)c2c1 | 46.1% (inactive) |
| Nc1n[nH]c2ccc([C@@H]3Nc4cc5[nH]ncc5cc4[C@H]4C5CCC(C5)[C@@H]34)cc12 (stereo not given in full) | 15.6% (inactive) |
| Cc1[nH]c(C(=O)Nc2ccc(C(N)=O)cc2NC(C)C)c(Cl)c1Cl | 98.9% (inactive) |
| COc1cc(C(=O)/C=C/c2ccc(N3CCN(C)CC3)cc2)cc(OC)c1OC | 99.3% (inactive) |
| C#CCn1cnc2c(Nc3cccc(NC(=O)CCl)c3)ncnc21 | 37.7% (inactive) |
| CC1=CCC[C@@H]2C1(C)CC[C@H](C)[C@@]2(C)CC1=CC(=O)C(SC(C)(C)C)=CC1=O (stereo not given in full) | 93.1% (inactive) |
| C/C(=N\Nc1nc(C)cs1)c1cc2ccccc2o1 | 95.5% (inactive) |
| COc1ccc(C2C(C#N)=C(N)Oc3c2sc2c(Br)cccc32)cc1 (stereo not given) | 27.5% (inactive) |
| C#Cc1cccc(Oc2ccc(NC(=O)CCl)cc2)c1 | 64.2% [8.25 µM] (inactive) |
| O=C1CCC(C(=O)NN(c2ccccc2)c2ccccc2)N1 (stereo not given) | 87.3% (inactive) |
| CCC(CC)(N(CC(=O)O)CC(=O)O)C(CC)(CC)N(CC(=O)O)CC(=O)O | 120% (inactive) |
| CCCCN1C(=O)/C(=c2\sc3n(c2=O)NC2C(N=3)N(CC)C(=O)N2CC)c2ccccc21 (stereo not given) | 20.3% (inactive) |

| SMILES | growth |
| --- | --- |
| COc1ccc(C(c2cc(OC)c(OC)c(OC)c2)N2CCCC2)cc1 (stereo not given) | 43.9% (inactive) |
| Cc1ccc(C(=O)c2ccc(CC(=O)N/N=C/c3ccc(O)cc3O)n2C)cc1 | 36.1% (inactive) |
| COc1ccc(NC(=O)c2sc3nc4c(cc3c2N)CCCC4)cc1 | 25.8% (inactive) |
| COc1cc2c3c(c1O)-c1ccccc1[C@@H]1OC(=O)N(CC2)[C@H]31 | 108% (inactive) |
| Cc1cccc(-n2c(C)nc3ccc(N4CCCNC4=O)cc3c2=O)c1 | 111% (inactive) |
| CCN(CC)CCCNCc1cc(-c2ccccc2)nc2cc(Cl)ccc12 | 14.5% (inactive) |
| Cn1c(O)c(C(/C=C/c2ccccc2)=Nc2ccccc2N)c(=O)n(C)c1=O | 107% (inactive) |
| CC1COCC(C)N1C1=C(Cl)C(=O)c2ccccc2C1=O (stereo not given) | 89% (inactive) |
| CC(C)(C)c1cc(C=Nc2cccc(C(F)(F)F)c2)c(O)c(C(C)(C)C)c1 | 102% (inactive) |
| Cn1cc(-c2csc(-c3cn(C(=O)OC(C)(C)C)c4ccccc34)n2)c2ccnc(Cl)c21 | 50.4% (inactive) |
| CN1CCCc2cc(/C=C3/SC(=S)N(CCc4ccc(O)cc4)C3=O)ccc21 | 48.7% (inactive) |
| COC(=O)C1=C(C)NC(C)=C(C(=O)OCC(C)C)C1c1ccccc1[N+](=O)[O-] (stereo not given) | 27.4% (inactive) |
| COc1ccc(OC)c(-c2cn3nc(-c4c[nH]c5ccc(Br)cc45)sc3n2)c1 | 11% (inactive) |
| Clc1nn2c(Cn3cnc4c(NCc5ccccc5)ncnc43)nnc2c2ccccc12 | 58.9% (inactive) |
| N#Cc1c(-c2ccccc2)nc2c(c(-c3ccccc3)nn2-c2ccccc2)c1-c1ccc(N2CCOCC2)cc1 | 95.7% (inactive) |
| CC(O)c1ncc(/C=C2\SC(=S)N(Cc3ccccc3)C2=O)s1 (stereo not given) | 81% (inactive) |
| O=C(Nc1ccccc1O)c1ccccc1Nc1ccnc(C(F)(F)F)c1 | 102% (inactive) |
| O=C(Cn1nnc([N+](=O)[O-])n1)c1ccccc1 | 95.9% (inactive) |
| Cc1ccc(-c2nc(C(Cl)Cl)nc3cc(C)nn23)cc1 | -9.44% (active) |
| O=C(N/N=C/c1ccc([N+](=O)[O-])cc1)c1ccc2nc(-c3ccc(Cl)cc3)[nH]c2c1 | 13% (inactive) |
